The target in test [1] is RecQ-like DNA helicase BLM (Homo sapiens) (UniProt P54132). Put plainly: qHTS Validation Assay for Inhibitors of Bloom's syndrome helicase (BLM) (AID 2364).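 Further: plate controls were DMSO vehicle for no effect and enzyme-free control for full effect.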 Put shortly:
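BLM 50 nM in 25 mM Tris-HCl pH 8.0, 5 mM NaCl, 2 mM MgCl2, 1 mM DTT, 0.01% Tween-20, 2.5 ug/ml poly(dI-dC); 15 min cpd preinc, RT. Start: 200 nM forked DNA + 2 mM ATP (final). TAMRA read, 2 reads 2 h apart.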
In general terms: Quantitative high-throughput screening tests each substance at several concentrations.

Test [2] deals with Luciferin 4-monooxygenase (Photinus pyralis) (UniProt P08659). In words: Biochemical firefly luciferase enzyme assay for NPC (AID 624030). Further: nearly all actives have a fitted effect of over 70% in size. Further: potency means the concentration at half of the fitted maximal effect. Put shortly:
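Counter-screen for direct inhibition of the luciferase enzyme by approved-drug library compounds, run at 10 nM enzyme in 50 mM Tris acetate (final). Luminescence was read within 5 min of enzyme-buffer addition and normalized to PTC124 versus DMSO (0%).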

Test [3] can be described thus: S16 Schwann cell viability assay (CellTiter-Glo assay) (AID 624031). Further: nearly all actives have a fitted effect of over 70% in size. Further: potency means the concentration at half of the fitted maximal effect. The procedure, abridged:
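Following overnight culture in 10% FBS DMEM, parental S16 rat Schwann cells are dosed for 24 h at 37 °C. Viability is read as CellTiter-Glo luminescence and expressed as % activity relative to DMSO (0%) and no-cell wells.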
For orientation: ATP-based viability assays read luminescence as a measure of living cells.

Test [4] concerns 7G8. In words: qHTS profiling for inhibitors of Plasmodium falciparum proliferation (AID 504749). Further: nearly all actives have a fitted effect of over 60% in size. Further: potency means the concentration at half of the fitted maximal effect. The conditions noted are these: P. falciparum in erythrocytes, SYBR Green DNA, 72 h; series mostly up to 12.8 µM. Put shortly:
(§1)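 Quantitative HTS: compounds pinned into medium, infected erythrocytes added (0.3% parasitemia, 2.5% hematocrit), 72 h culture at 37 C under 5% CO2. Saponin/Triton lysis with SYBR Green I, overnight RT, then fluorescence read.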

In test [5] the test system is CP191. The test is described as above. The conditions noted are these: P. falciparum in erythrocytes, SYBR Green DNA, 72 h; series mostly up to 28.7 µM. The procedure, abridged:
as §1

For test [6], the system named is CP260. Described as above. As to conditions: P. falciparum in erythrocytes, SYBR Green DNA, 72 h; series mostly up to 28.7 µM. The procedure, abridged: as §1
Test [7] concerns CP335. Described as above. As to conditions: P. falciparum in erythrocytes, SYBR Green DNA, 72 h; series mostly up to 12.8 µM. The procedure, abridged:
as §1

Test [8] has as its system DIV14. The test is described as above. The conditions noted are these: P. falciparum in erythrocytes, SYBR Green DNA, 72 h; series mostly up to 28.7 µM. The procedure, abridged: as §1
Test [9] relates to DIV17. Described as above. The conditions noted are these: P. falciparum in erythrocytes, SYBR Green DNA, 72 h; series mostly up to 28.7 µM. The procedure, abridged: as §1
Test [10] deals with Dd2. The description is as above. As to conditions: P. falciparum in erythrocytes, SYBR Green DNA, 72 h; series mostly up to 28.7 µM. Put shortly:
as §1

In test [11] the test system is JCK. The test is described as above. The conditions noted are these: P. falciparum in erythrocytes, SYBR Green DNA, 72 h; series mostly up to 28.7 µM. The procedure, abridged: as §1
For test [12], the system named is TAB165. The test is described as above. As to conditions: P. falciparum in erythrocytes, SYBR Green DNA, 72 h; series mostly up to 28.7 µM. Put shortly: as §1
Test [13] deals with Alpha-galactosidase (Coffea arabica) (UniProt Q42656). Put plainly: Counterscreen for Glucocerebrosidase Inhibitors: qHTS Assay for Coffee Bean alpha-Galactosidase at pH 4.5 (AID 957).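 Further: plate controls were enzyme alone for no effect and no enzyme for full effect.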 The procedure, abridged:
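Enzyme is added first (2 nM final), then compounds titrated from 0.7 nM to 77 uM, then 80 uM 4-methylumbelliferyl alpha-D-galactopyranoside; after 20 min at room temperature a pH 10 NaOH/glycine stop precedes fluorescence reading at 365/440 nm.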
For orientation: The purpose of a counterscreen is to sort out artefacts and off-target activity.

For test [14] the target is unchanged. Put plainly: Counterscreen for Glucocerebrosidase Inhibitors: qHTS Assay for Coffee Bean alpha-Galactosidase at pH 5.9 (AID 998).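 Further: plate controls were uninhibited enzyme for no effect and no-enzyme basal signal for full effect.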 The procedure, abridged:
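In 50 mM citric acid pH 5.9 with 0.005% Tween-20, coffee bean enzyme hydrolyses 80 uM 4-MU alpha-D-galactopyranoside over 20 min at RT. Activity is normalized to controls; AC50 comes from Hill-modelled concentration-response data.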

Test [15] addresses Chromobox protein homolog 1 (Homo sapiens) (UniProt P83916). In words: qHTS Validation Assay for Inhibitors of HP1-beta Chromodomain Interactions with Methylated Histone Tails (AID 488953). Further: potency means the concentration at half of the fitted maximal effect; nearly all actives have a fitted effect of over 50% in size. The procedure, abridged:
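Disruption of preformed HP1-beta:H3K9me3 peptide complexes (both 50 nM, PBS pH 7.4 with 0.01% Tween-20) is measured by AlphaScreen after 30 min compound exposure at room temperature, using streptavidin donor and nickel chelate acceptor beads at 10 ug/mL final.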

Test [16] in a line: Validation screen for small molecules that induce genotoxicity in human embryonic kidney (HEK293T) cells expressing luciferase-tagged ELG1 (AID 493106). Further: 0% is about no effect. The procedure, abridged: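 Cells were dispensed at 2,000 per well, then 23 nL compound or DMSO was pinned in. After 16 hr at 37 °C and 5% CO2, ONE-Glo reagent was added. Luciferase activity was measured following 30 min at room temperature.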

A short description of test [17]: Inducers of the Endoplasmic Reticulum Stress Response (ERSR) in human glioma: Validation (AID 504836). Further: 0% is about no effect. The procedure, abridged: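 Stably transfected U87-MG human glioma cells carrying a GRP78-based luminescent sensor were seeded at 1000 cells/well, pin-dosed with compounds and incubated 16 h. Luciferase reagent was then added, and end-point luminescence was read after 10 min at room temperature.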

A short description of test [18]: qHTS assay to identify small molecules that stimulate interleukin-8 (IL-8) secretion (AID 651758; active means well fitted activation curve with a large enough effect in the signal ratio; the % refers to the signal ratio; further: 0% is about no effect). Put shortly:
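Quantitative HTS in THP-1 monocytic cells at 2000 cells per well, with 16 hrs compound incubation at 37 C. IL-8 in the medium was then quantified by HTRF immunoassay, read after 1-3 hrs at room temperature.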

Test [19] deals with Bile acid receptor (Homo sapiens) (UniProt Q96RI1). In words: qHTS assay for small molecule agonists of farnesoid X receptor signaling (AID 588527; calls by dose curve;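 further: 0% = vehicle basal and 100% = reference agonist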). The conditions noted are these: HEK293T FXR-UAS-bla, beta-lactamase ratio, 16 h; stronger effect = higher value. The procedure, abridged:
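Quantitative HTS used FXR-UAS-bla HEK293T cells with 16 h compound incubation at 37 C. EC50 values came from concentration-response curves normalized to chenodeoxycholic acid.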

Test [20] concerns the target Androgen receptor (Homo sapiens) (UniProt P10275). In words: qHTS assay for small molecule antagonists of androgen receptor signaling (AID 588516; active means well fitted curve in the direction sought with a large enough effect in the signal ratio, with a control signal flat, not every such curve was filed as active; the % refers to the signal ratio; further: on the % scale 0 is the no-effect control and ±100 the full control effect). Put shortly: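 Antagonist-mode qHTS: inhibition of R1881 (10 nM)-driven beta-lactamase expression in GripTite HEK 293 cells is measured after 16 h; values are Hill-derived IC50s normalized between R1881 and DMSO wells.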

The structures appear in SMILES notation. Several values for one entry are separate records, joined by “and”; a condition that tells them apart may be missing. Identical values can stand only once. Results filed as inconclusive are left out. Activity calls are given as the source filed them. Unless noted, the call rests on the fitted dose curve; in most records, active means well fitted curve in the direction sought with a large enough effect; inconclusive means small, poorly fitted or top-dose-only effect, or another doubt; inactive means no such curve, though single readings can be large; an effect the other way counts as inactive or inconclusive.

Sequence of Bile acid receptor (Homo sapiens) (Q96RI1 whole entry, looked up): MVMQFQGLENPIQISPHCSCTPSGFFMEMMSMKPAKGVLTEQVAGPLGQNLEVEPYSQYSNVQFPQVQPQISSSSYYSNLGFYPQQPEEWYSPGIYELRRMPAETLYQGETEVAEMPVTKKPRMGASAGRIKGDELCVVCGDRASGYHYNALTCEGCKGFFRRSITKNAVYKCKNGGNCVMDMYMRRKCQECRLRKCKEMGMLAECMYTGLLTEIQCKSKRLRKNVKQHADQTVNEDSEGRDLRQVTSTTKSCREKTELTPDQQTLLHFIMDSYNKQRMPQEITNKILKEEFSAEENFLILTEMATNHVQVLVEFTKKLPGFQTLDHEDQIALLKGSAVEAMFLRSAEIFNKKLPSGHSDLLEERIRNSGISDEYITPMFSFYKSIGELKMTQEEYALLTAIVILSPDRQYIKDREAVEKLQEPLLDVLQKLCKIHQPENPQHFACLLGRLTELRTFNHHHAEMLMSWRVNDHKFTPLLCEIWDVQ
Sequence of Alpha-galactosidase (Coffea arabica) (Q42656 whole entry, looked up): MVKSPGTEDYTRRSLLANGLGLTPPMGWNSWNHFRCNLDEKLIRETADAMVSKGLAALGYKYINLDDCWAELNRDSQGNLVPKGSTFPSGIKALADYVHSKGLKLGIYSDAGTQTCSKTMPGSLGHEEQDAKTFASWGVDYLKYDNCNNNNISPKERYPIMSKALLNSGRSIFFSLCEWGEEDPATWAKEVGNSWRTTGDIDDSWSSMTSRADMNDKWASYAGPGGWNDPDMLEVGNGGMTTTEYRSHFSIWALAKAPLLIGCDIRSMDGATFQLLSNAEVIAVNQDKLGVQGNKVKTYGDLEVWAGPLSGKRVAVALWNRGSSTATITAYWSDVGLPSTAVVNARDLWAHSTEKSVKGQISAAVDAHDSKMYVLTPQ
Sequence of Chromobox protein homolog 1 (Homo sapiens) (P83916 whole entry, looked up): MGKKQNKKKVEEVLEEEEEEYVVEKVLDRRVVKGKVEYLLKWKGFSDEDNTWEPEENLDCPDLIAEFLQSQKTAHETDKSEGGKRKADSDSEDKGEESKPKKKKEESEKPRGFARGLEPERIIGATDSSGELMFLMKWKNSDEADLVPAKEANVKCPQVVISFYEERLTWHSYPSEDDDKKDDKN
Sequence of Androgen receptor (Homo sapiens) (P10275 whole entry, looked up): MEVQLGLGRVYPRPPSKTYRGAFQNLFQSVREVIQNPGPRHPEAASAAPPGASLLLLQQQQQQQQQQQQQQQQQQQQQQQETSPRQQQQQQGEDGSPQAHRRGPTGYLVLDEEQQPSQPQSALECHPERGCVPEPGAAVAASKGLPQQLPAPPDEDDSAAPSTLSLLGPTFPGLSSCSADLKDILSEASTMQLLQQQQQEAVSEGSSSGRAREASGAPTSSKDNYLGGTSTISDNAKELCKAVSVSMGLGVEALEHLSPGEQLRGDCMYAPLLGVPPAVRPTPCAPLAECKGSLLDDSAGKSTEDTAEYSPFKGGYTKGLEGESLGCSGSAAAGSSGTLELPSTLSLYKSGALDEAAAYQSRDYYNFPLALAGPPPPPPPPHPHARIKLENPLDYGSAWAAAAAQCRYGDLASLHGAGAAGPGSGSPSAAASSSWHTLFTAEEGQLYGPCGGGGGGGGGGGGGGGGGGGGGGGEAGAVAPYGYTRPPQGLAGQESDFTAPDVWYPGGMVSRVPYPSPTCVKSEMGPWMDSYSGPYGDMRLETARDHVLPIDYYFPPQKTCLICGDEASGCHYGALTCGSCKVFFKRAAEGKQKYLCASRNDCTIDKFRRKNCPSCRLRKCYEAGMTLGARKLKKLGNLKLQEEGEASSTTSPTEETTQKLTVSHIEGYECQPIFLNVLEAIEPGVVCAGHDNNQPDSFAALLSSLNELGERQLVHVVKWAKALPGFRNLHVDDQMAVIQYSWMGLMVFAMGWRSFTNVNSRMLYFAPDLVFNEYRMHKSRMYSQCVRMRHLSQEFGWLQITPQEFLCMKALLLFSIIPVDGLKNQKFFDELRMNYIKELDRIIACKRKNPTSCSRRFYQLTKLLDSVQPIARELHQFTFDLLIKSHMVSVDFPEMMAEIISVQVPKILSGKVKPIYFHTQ
Sequence of Luciferin 4-monooxygenase (Photinus pyralis) (P08659 whole entry, looked up): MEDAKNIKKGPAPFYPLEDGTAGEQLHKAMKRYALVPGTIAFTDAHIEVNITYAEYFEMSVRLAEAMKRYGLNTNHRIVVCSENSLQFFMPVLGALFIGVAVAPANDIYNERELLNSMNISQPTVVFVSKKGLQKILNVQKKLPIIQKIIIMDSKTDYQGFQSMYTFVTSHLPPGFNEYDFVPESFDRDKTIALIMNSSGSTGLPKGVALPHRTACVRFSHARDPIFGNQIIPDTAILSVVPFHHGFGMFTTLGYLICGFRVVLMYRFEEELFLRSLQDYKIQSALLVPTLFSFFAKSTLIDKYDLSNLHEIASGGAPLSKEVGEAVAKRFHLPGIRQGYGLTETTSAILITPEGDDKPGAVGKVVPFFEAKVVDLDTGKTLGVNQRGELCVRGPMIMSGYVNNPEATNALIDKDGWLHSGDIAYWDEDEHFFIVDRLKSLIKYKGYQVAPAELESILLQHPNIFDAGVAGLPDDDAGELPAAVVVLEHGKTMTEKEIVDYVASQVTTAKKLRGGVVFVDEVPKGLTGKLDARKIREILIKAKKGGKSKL
Sequence of RecQ-like DNA helicase BLM (Homo sapiens) (P54132 whole entry, looked up): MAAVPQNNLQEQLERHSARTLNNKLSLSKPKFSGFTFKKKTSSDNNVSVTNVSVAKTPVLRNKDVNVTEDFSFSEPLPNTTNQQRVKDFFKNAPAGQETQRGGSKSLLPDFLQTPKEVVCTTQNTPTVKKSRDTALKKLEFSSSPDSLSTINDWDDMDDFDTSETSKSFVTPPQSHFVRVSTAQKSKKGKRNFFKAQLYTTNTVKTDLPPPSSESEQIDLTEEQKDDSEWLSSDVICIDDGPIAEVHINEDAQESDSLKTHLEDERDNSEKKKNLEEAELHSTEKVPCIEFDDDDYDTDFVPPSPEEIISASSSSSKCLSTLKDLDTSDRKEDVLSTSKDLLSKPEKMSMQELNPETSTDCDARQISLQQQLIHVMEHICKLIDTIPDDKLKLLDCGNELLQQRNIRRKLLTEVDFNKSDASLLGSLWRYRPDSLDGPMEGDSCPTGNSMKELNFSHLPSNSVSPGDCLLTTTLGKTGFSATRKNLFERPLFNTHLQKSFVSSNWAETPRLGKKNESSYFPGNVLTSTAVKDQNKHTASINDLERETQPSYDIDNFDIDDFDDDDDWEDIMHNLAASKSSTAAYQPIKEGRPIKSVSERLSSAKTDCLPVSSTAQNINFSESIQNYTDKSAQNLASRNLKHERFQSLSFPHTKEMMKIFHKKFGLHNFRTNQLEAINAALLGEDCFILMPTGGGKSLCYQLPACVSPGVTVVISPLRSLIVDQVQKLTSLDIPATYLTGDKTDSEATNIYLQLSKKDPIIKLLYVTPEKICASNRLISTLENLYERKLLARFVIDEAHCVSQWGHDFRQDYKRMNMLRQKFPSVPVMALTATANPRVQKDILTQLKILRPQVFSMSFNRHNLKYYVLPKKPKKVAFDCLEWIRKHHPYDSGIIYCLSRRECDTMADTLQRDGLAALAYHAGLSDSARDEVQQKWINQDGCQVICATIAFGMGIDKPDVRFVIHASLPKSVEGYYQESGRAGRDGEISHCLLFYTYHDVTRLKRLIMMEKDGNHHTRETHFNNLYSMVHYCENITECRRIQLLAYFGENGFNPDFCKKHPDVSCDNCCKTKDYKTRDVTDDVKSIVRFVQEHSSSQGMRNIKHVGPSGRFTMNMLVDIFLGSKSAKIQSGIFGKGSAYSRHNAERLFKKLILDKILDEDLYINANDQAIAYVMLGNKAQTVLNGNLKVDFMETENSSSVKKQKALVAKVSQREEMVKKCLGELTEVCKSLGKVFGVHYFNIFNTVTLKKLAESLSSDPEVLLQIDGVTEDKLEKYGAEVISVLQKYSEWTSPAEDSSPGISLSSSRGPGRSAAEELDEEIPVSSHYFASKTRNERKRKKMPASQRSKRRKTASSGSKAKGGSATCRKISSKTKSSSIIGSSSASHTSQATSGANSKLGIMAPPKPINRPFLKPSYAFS

For the compound `C[C@]12CC[C@@H](O)CC1CCC1C2CC[C@]2(C)C(=O)CC[C@@H]12` (some centres undefined), the result in test [1] was inactive.

In the case of `C[C@]12CC[C@H](OS(=O)(=O)O)CC1=CCC1C2CC[C@]2(C)C(=O)CC[C@@H]12` (some centres undefined), the Potency result in test [2], in [3], in [4], in test [5], in test [6] and in test [7] was “inactive” in each case. The Potency entry in test [8], in test [9], in test [10], in test [11] and in [12] was “inactive” each time.

On to `[Hg+][c]1ccccc1`, for which the Potency is 8.09 µM (active) in [2]; 1.14 µM (active) in [3]; 1.78 µM (active) in test [4]; 10.7 µM (active) in test [7]; 9.53 µM (active) in [8]; 13.5 µM (active) in [9]. Further, in test [11], the Potency is 11.2 µM (active). Moreover, the Potency result in [5], in test [6], in test [10] and in test [12] was “inactive” throughout.

Take `S=C(S)N1CCCC1`: the compound was called inactive in test [13], in test [14], in test [16] and in test [17]. In addition, in test [15], the Potency is 44.7 µM (active).

Turning to `Cc1ccc([N+](=O)[O-])cc1C`, the Potency result in test [18] was “inactive”.

For `COc1cc(OC)c(/C=C2/C(=O)Nc3ccccc32)c(OC)c1`, the result in test [13], in [14], in test [16] and in test [17] was inactive. The Potency in [15] is 31.6 µM (active).

For `NC(=S)Nc1ccccc1`, in [19], the activation is -3.05% (inactive) and -3.49% (inactive).

Consider `c1ccc2c(c1)CCCC2`, for which the Potency entry in test [20] was “inactive”.

In the case of `O=NN(c1ccccc1)c1ccccc1`, the activation in test [19] is -0.746% (inactive) and 1.47% (inactive). For the same compound, in [18], the Potency entry was “inactive”.

On to `CCSC(=O)Cl`, for which the Potency entry in test [20] is “inactive”.

(Values after PubChem BioAssay (NCATS).)
